# Bioassay records as filed in PubChem BioAssay.
# Rows were chosen to be rich in hits. Some 6.7% of all compounds tested hit in one or more screens of this group.
# T cruzi growth-1: T. cruzi intracellular proliferation inhibitors, primary screen, cell-based, beta-gal Tulahuen parasites, NIH3T3 host, luminescence; 5.9% of 77,000 active; AID 624255, 2012; inhibition, % at 8.34 µM; T. cruzi beta-gal in NIH3T3, GalScreen luminescence, 90 h;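 active means mean inhibition above about 93%, with at least 55% of replicates each passing it, limit read from the data, passing the limit was not always enough; inconclusive means only one of those two conditions holds; inactive means neither condition holds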
# C diff growth: C. difficile growth inhibitors, primary screen, HTS | growth activity, negative = inhibition, % at 16 µg/mL (by protocol) | AID 1259249, 2017 | Clostridium difficile clinical isolate growth, OD600, 24 h; stronger effect = lower value | 0.25% of 86,000 active;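 active means mean growth activity at or below -80% and every replicate also at or below -80%; inconclusive means mean at or below -80% but some replicate above -80%; inactive means mean growth activity above -80%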;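 further: 0% = DMSO wells and -100% = levofloxacin 16 µg/mL wells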
# Pf Dd2 inh: P. falciparum Dd2 growth inhibitors, primary screen, SYBR Green fluorescence, single dose replicates; 72 h; stronger effect = lower value; activity change, % at 10 µM; 2.3% of 94,000 active; AID 1159554, 2015; in the data active means activity change below about -80%; inconclusive means no clear call, values can overlap the other calls
# T cruzi growth-2: T. cruzi intracellular proliferation inhibitors, confirmation, cell-based, NIH3T3 host, beta-gal parasite, luminescence, cherry-pick; shares compounds with T cruzi growth-1; T. cruzi beta-gal in NIH3T3, GalScreen luminescence, 90 h; inhibition, % at 8.35 µM; 72% of 5,600 active;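 active means mean replicate inhibition above about 95% and at least 55% of replicates individually reaching it, limit read from the data; inconclusive means only one of the two criteria is met; inactive means neither criterion is met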
# T cruzi growth-3: inhibitors of intracellular T. cruzi replication, confirmation, NIH3T3 host cells, beta-gal parasites, cherry-pick, set 2; T. cruzi beta-gal in NIH3T3, GalScreen luminescence, 90 h; AID 651740, 2012; inhibition, % at 2.09 µM; shares compounds with T cruzi growth-1; 21% of 5,600 active;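 active means mean inhibition above about 95%, with at least 55% of replicates also reaching it, limit read from the data; inconclusive means meets just one of the two conditions; inactive means meets neither condition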;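 further: plate controls were neutral control median for no effect and positive control median for full effect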
# 3T3 cytotox: cytotoxicity in mouse NIH/3T3 fibroblasts, confirmation, cytotoxicity control for T. cruzi proliferation inhibitor project, cell-based, cherry-pick, single point. NIH/3T3 viability, CellTiter-Glo ATP luminescence, 90 h. 14% of 5,600 active. cytotoxicity (signal decrease), % at 8.35 µM. shares compounds with T cruzi growth-1;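 active means mean signal decrease across replicates above about 35% based on untreated-well scatter, with enough replicates individually passing, limit read from the data; inconclusive means no rule stated though some were filed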;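 further: 0% = median of neutral control wells and 100% = median of positive control wells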
# 3T3 cytotox 2: NIH/3T3 fibroblast cytotoxicity, confirmation, cytotoxicity control, cell-based, cherry-pick, single point, set 2. shares compounds with T cruzi growth-1. NIH/3T3 viability, CellTiter-Glo ATP luminescence, 90 h. inhibition, % at 24.9 µM. 56% of 5,600 active;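 active means mean loss of cell viability signal at or above a set limit, and enough replicates individually reaching it; inconclusive means meets only the mean limit or only the replicate share; inactive means meets neither condition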;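 further: 0% = median of neutral control wells and 100% = median of positive control wells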
# * hit, by the source's call; ? = inconclusive; . = not tested or not shown.
SMILES,T cruzi growth-1,C diff growth,Pf Dd2 inh,T cruzi growth-2,T cruzi growth-3,3T3 cytotox,3T3 cytotox 2
C[C@@H]1CN([C@@H](C)CO)C(=O)c2cccc(NC(=O)CCCCCC(=O)Nc3ccccc3N)c2O[C@H]1CN(C)Cc1ccncc1,.,-2.1,-40.1,.,.,.,.
O=C(Nc1ccc(F)cc1)N1CCCCN2[C@H](C1)[C@H](c1ccc(C#Cc3ccccc3)cc1)[C@@H]2CO,123.3*,-4.1,-89.4*,102.5*,31.2,0.1,76.4*
C[C@H](CO)N1C[C@H](C)[C@H](CN(C)Cc2ccc3c(c2)OCO3)Oc2ccc(NC(=O)Cc3ccccc3)cc2CC1=O,106.1*,-2.5,-27.9,39.0,-4.3,-8.7,17.2
C[C@@H]1CN([C@H](C)CO)C(=O)c2ccccc2-c2ccccc2CO[C@@H]1CN(C)S(=O)(=O)c1ccc(Cl)cc1,93.3,8.0,-49.4,.,.,.,.
Cc1ccc(-c2ccc3c(c2)O[C@@H](CN(C)Cc2ccccc2)[C@@H](C)CN([C@H](C)CO)S3(=O)=O)cc1,114.5*,-1.2,-44.0,83.9,102.7*,4.1,102.8*
C[C@@H]1CN([C@@H](C)CO)C(=O)c2cccc(NC(=O)NC3CCCCC3)c2O[C@H]1CN(C)Cc1ccc(Cl)c(Cl)c1,?,15.4,-9.3,106.9*,72.6,13.7,70.3*
N#C[C@H]1[C@H](c2ccc(-c3ccccc3F)cc2)[C@@H](CO)N1C(=O)C1CCOCC1,46.1,-5.4,11.2,.,.,.,.
O=C(O)C[C@H]1C[C@@H]2c3cc(NC(=O)CC4CC4)ccc3O[C@@H]2[C@H](CO)O1,-19.4,0.7,12.7,.,.,.,.
O=C(C1CCC1)N1CCCCN2[C@H](C1)[C@H](c1ccc(C#CC3CCCC3)cc1)[C@@H]2CO,103.3*,11.6,15.4,108.0*,53.9,27.1,104.0*
OC[C@@H]1[C@@H](c2ccc(-c3ccc(F)cc3)cc2)[C@H]2CN(CCC(F)(F)F)CCCCN12,103.8*,21.0,-65.4,96.0*,103.3*,96.2*,105.0*
Cc1noc(C)c1S(=O)(=O)N(C)C[C@@H]1Oc2ccc(NC(=O)Cc3ccccc3)cc2CC(=O)N([C@H](C)CO)C[C@H]1C,38.9,-0.6,-0.8,.,.,.,.
O=C(Nc1ccccc1F)N1CCCCN2[C@H](CO)[C@@H](c3ccc(C#Cc4ccccc4)cc3)[C@H]2C1,88.6,9.4,-72.3,.,.,.,.
Cc1noc(C)c1NC(=O)Nc1ccc2c(c1)C(=O)N([C@@H](C)CO)C[C@H](C)[C@H](CN(C)C(=O)CCCN(C)C)OCCCC[C@H](C)O2,29.7,5.4,51.6,.,.,.,.
CN1c2ccc(-c3ccc(F)cc3)cc2[C@H]2[C@H](CCN2C(=O)Cc2ccccn2)[C@@H]1CO,?,-29.0,-67.0,110.3*,53.5,-35.8,-6.6
C[C@@H]1CN([C@H](C)CO)C(=O)c2c(c3ccccc3n2C)-c2ccccc2CO[C@@H]1CN(C)Cc1ccc(C(F)(F)F)cc1,.,14.5,-62.0,.,.,.,.
COc1cccc(NC(=O)N(C)C[C@H]2Oc3cc(C#Cc4ccc(F)cc4)ccc3S(=O)(=O)N([C@@H](C)CO)C[C@@H]2C)c1,?,2.7,-57.0,98.7*,107.7*,7.7,51.8*
CC(C)C#Cc1cnc2c(c1)C(=O)N([C@@H](C)CO)C[C@H](C)[C@H](CN(C)C(=O)Nc1cccc(F)c1)O2,61.1,1.0,-12.1,.,.,.,.
C[C@H]1CCCCO[C@@H](CN(C)Cc2ccc(C(=O)O)cc2)[C@@H](C)CN([C@@H](C)CO)C(=O)c2cc(N(C)C)ccc2O1,4.6,2.1,25.9,.,.,.,.
CC(=O)N1[C@@H]2c3ccc(C4=CCCC4)c(=O)n3C[C@H]1[C@H](CO)[C@H]2C(=O)NCc1ccccc1,4.8,-0.3,12.6,.,.,.,.
CCCC#Cc1ccc([C@H]2[C@H](CO)N3CCCCN(Cc4ccncc4)C[C@@H]23)cc1,106.7*,-0.4,-41.0,99.9*,45.8,33.9,85.9*
CO[C@H]1CN(C)C(=O)c2ccc(NC(=O)c3nc4ccccc4s3)cc2OC[C@@H](C)N(Cc2ccncc2)C[C@H]1C,.,.,-31.5,.,.,.,.
CCC(=O)N(C)C[C@@H]1Oc2cc(C#Cc3ccccc3)ccc2S(=O)(=O)N([C@@H](C)CO)C[C@@H]1C,.,0.2,-68.1,.,.,.,.
CCCC#Cc1ccc([C@@H]2[C@H](CO)N3CCCCN(Cc4cncnc4)C[C@@H]23)cc1,42.2,-2.4,-26.9,.,.,.,.
CC(C)C#Cc1ccc2c(c1)O[C@@H](CN(C)Cc1ccccn1)[C@H](C)CN([C@H](C)CO)S2(=O)=O,75.5,13.8,-43.7,.,.,.,.
COc1cccc(S(=O)(=O)N(C)C[C@@H]2OCc3ccccc3-c3c(n(C)c4ccccc34)C(=O)N([C@@H](C)CO)C[C@H]2C)c1,63.0,-6.5,-7.2,.,.,.,.
SMILES,T cruzi growth-1,C diff growth,Pf Dd2 inh,T cruzi growth-2,T cruzi growth-3,3T3 cytotox,3T3 cytotox 2
C[C@@H]1CN([C@@H](C)CO)C(=O)c2cccc(NC(=O)NC3CCCCC3)c2O[C@@H]1CN(C)Cc1ccccc1,-96.7,-3.2,-39.3,.,.,.,.
CCNC(=O)C[C@H]1CC[C@@H]2[C@H](COC[C@H](O)CN2S(=O)(=O)c2ccccc2F)O1,2.8,.,-8.5,.,.,.,.
OC[C@H]1[C@@H](c2ccc(-c3cncnc3)cc2)[C@@H]2CN(CC3CCOCC3)CCCCN12,2.4,12.0,33.3,.,.,.,.
C[C@@H]1CN([C@@H](C)CO)C(=O)c2cc(NC(=O)Nc3cccc4ccccc34)ccc2O[C@@H](C)CCCCO[C@@H]1CN(C)Cc1ccc2c(c1)OCO2,102.3*,.,-90.1*,110.4*,74.9,13.5,23.3
CN1C(=O)c2cc(NC(=O)c3cccs3)ccc2OC[C@@H]2O[C@H](CC(=O)N3CCCCC3)CC[C@H]21,92.7,-9.6,-23.6,.,.,.,.
C[C@H]1CCCCO[C@H](CN(C)Cc2ccc3c(c2)OCO3)[C@@H](C)CN([C@@H](C)CO)C(=O)c2cc(NS(=O)(=O)c3ccc(Cl)cc3)ccc2O1,?,.,-53.2,101.5*,67.8,11.6,104.3*
